Laboratory results: PubChem BioAssay (NCI)
The panel holds about 83,000 compounds, 20% with a hit somewhere; the sample as a whole holds those more often.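 How to read the values: 0–100, growth inhibition (40 = 60% inhibited); 0, no net growth; -100 to 0, cell death (-40 = 40% of starting cells died; -100 = all dead).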 Unmarked numbers belong to inactive results. Calls of active or inactive are those of the source. How the source made its calls: active means growth percent below 10; inactive means the rest.

What follows are compounds tested on DU-145 prostate (assay: NCI-60 one-dose screen, 48 h (100 = growth as untreated, 0 = no growth, -100 = all killed)). Conditions: 10 µM.
With `CCNCCCCNCCCCNCCCCNCCCCNCC` the growth was 82.1%.
Work on `CC1=CC(C)(C)NC(=S)N1c1ccc(S(=O)(=O)O)c2cccc(S(=O)(=O)O)c12` yielded a growth of 111%.
In the case of `O=c1[nH]cc(Cl)cc1O`, the growth is reported as 96.8%.
`CC(C)=NNc1ccc([N+](=O)[O-])cc1[N+](=O)[O-]` showed a growth of 89.8%.
In the case of `CC1CC(O)CC(C)(C)C1` (stereo unspecified), the growth is reported as 101%.
`CCOC(=O)CNN` was tested, and the growth was 98.6%.
Compound `CCOC(=O)c1ccc(NC(=S)P(=O)(c2ccccc2)c2ccccc2)cc1` has a growth of 113%.
`O=C(Nc1cccc(NC(=O)Nc2cc(C(F)(F)F)ccc2Cl)c1)Nc1cc(C(F)(F)F)ccc1Cl` gave a growth of 30.8%.
Work on `COc1cc(-c2ccc(NC(=O)NC3CC3)c(OC)c2)ccc1NC(=O)NC1CC1` yielded a growth of 84.9%.
`Oc1ccc2c(c1)OCC1(O)Cc3cc(O)c(O)cc3C21` (stereo unspecified) showed a growth of 99.1%.
`COc1ccc(Oc2c(I)cc(CC(NC(C)=O)C(=O)O)cc2I)cc1` (stereo unspecified) gave a growth of 107%.
With `CCCCC/C=N/Nc1nc(C)cc(=O)[nH]1` the growth was 114%.
For `CN(C)C(C)(C)CC(C)(C)C`, the growth was 99.5%.
`CN(C)C(=O)Oc1cccc([N+](C)(C)C)c1` was tested, and the growth was 113%.
`CC12CC3CC1C(C(=O)O2)C3C(=O)O` (stereo unspecified) was tested, and the growth was 106%.
`CCN(CC)c1ccc2nc3ccc(=[N+](CC)CC)cc-3oc2c1` gave a growth of 37.6%.
Compound `O=C(NC1CCCCC1)OCc1c(COC(=O)NC2CCCCC2)c(-c2ccc(Cl)c(Cl)c2)n2c1CCC2` has a growth of 20.2%.
`N#CCCN(CCCN1CCOCC1)CN1C(=O)c2ccccc2C1=O` showed a growth of 109%.

Each compound was assayed on K-562 leukemia in the same assay as above. Conditions: 10 µM.
For `CC(=O)OC1CC2C(C)(C)OC3CC(=O)OCC32C2CCC3(C)C(=CCC3c3ccoc3)C12C` (stereo unspecified), the growth was 95.5%.
`CCC(O)CC(CC)CO` (stereo unspecified) showed a growth of 105%.
`CC(=Nc1ccccc1)C1=C(O)C(Cc2cccc(F)c2)NC1=O` (stereo unspecified) was tested, and the growth was 5.47% (active).
`Cc1c(O)cccc1O` was tested, and the growth was 88.2%.
Compound `CC1CCCCN1C(=S)Nc1ccc(S(=O)(=O)N2CCCCC2)cc1` (stereo unspecified) has a growth of 84.6%.
`C=C1CC/C=C(\C)C(=O)C[C@@H]2[C@@H]1CC2(C)C` was tested, and the growth was 102%.
Work on `N#C/C(=C\c1cc(O)c(O)c(O)c1)C(N)=O` yielded a growth of 71.9%.
`C#CCSc1nnnn1-c1ccc(Br)c(C)c1` gave a growth of 86.3%.
`Brc1cnc2ccccc2c1` gave a growth of 107%.
`O=C1C=C(O)C(=O)C=C1O` was tested, and the growth was 103%.
For `COC(=O)Nc1nc2ccc(C(=O)c3ccc(F)cc3)cc2[nH]1`, the growth was -37% (active).
For `CCOC(=O)C1=C(C)NC(=O)NC1c1cccs1` (stereo unspecified), the growth was 103%.
Compound `CCOC(=O)Nc1cc2c(c(N)n1)N=C(c1ccccc1)CO2` has a growth of 10.1%.
With `COC(=O)c1cccnc1` the growth was 113%.
`O=[N+]([O-])c1cccc(C(F)(F)F)c1` was tested, and the growth was 119%.
Compound `CC(=O)Cc1ccc(-c2ccccc2)cc1` has a growth of 108%.
In the case of `Cc1ccc(C(=O)NC2c3ccccc3Oc3ccccc32)cc1`, the growth is reported as 14.3%.
`CC1(c2ccccc2)NC(=O)NC1=O` (stereo unspecified) gave a growth of 103%.
`COc1cc2c3c(n(C)c(=O)c2cc1OC)-c1cc2c(cc1C3=O)OCO2` gave a growth of 40.8%.
`O=[N+]([O-])c1ccc(-c2ncc(-c3ccc(Br)cc3)o2)cc1` was tested, and the growth was 97.3%.
Work on `CCNCCCCNCCCCNCCCCNCCCCNCC` yielded a growth of 61%.
In the case of `CC1=CC(C)(C)NC(=S)N1c1ccc(S(=O)(=O)O)c2cccc(S(=O)(=O)O)c12`, the growth is reported as 116%.
`O=c1[nH]cc(Cl)cc1O` gave a growth of 48%.
`CC(C)=NNc1ccc([N+](=O)[O-])cc1[N+](=O)[O-]` gave a growth of 60.2%.
`CC1CC(O)CC(C)(C)C1` (stereo unspecified) gave a growth of 110%.
Work on `CCOC(=O)CNN` yielded a growth of 79.5%.
`CCOC(=O)c1ccc(NC(=S)P(=O)(c2ccccc2)c2ccccc2)cc1` showed a growth of 56.2%.
Work on `O=C(Nc1cccc(NC(=O)Nc2cc(C(F)(F)F)ccc2Cl)c1)Nc1cc(C(F)(F)F)ccc1Cl` yielded a growth of 16.3%.
With `COc1cc(-c2ccc(NC(=O)NC3CC3)c(OC)c2)ccc1NC(=O)NC1CC1` the growth was 31.2%.
For `Oc1ccc2c(c1)OCC1(O)Cc3cc(O)c(O)cc3C21` (stereo unspecified), the growth was 20.7%.
For `COc1ccc(Oc2c(I)cc(CC(NC(C)=O)C(=O)O)cc2I)cc1` (stereo unspecified), the growth was 63.9%.
Compound `CCCCC/C=N/Nc1nc(C)cc(=O)[nH]1` has a growth of 105%.
Work on `CN(C)C(C)(C)CC(C)(C)C` yielded a growth of 96.5%.
With `CN(C)C(=O)Oc1cccc([N+](C)(C)C)c1` the growth was 104%.
Work on `CC12CC3CC1C(C(=O)O2)C3C(=O)O` (stereo unspecified) yielded a growth of 95.6%.
For `CCN(CC)c1ccc2nc3ccc(=[N+](CC)CC)cc-3oc2c1`, the growth was 21%.
Work on `O=C(NC1CCCCC1)OCc1c(COC(=O)NC2CCCCC2)c(-c2ccc(Cl)c(Cl)c2)n2c1CCC2` yielded a growth of 10.5%.
`N#CCCN(CCCN1CCOCC1)CN1C(=O)c2ccccc2C1=O` showed a growth of 91.6%.
